The text below walks through data of paper PMC11006913.

Residue numbers refer to the chain shown, from its start.

What all share (assay): PBM; 200 nM protein, PBS
Conditions in all cases: dsDNA, one strand shown

Assay [1] deals with T1, SIX6 (Homo sapiens, UniProt O95475 114-200, L167I).
T1 sequence: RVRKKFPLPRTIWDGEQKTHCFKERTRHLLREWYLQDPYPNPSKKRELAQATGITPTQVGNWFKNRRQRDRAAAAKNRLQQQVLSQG

In assay [2] the target is T2, SIX6 (Homo sapiens, UniProt O95475 114-200, L143V).
T2 sequence: T1 sequence with L30V, I54L

In assay [3] the target is T3, SIX6 (Homo sapiens, UniProt O95475 114-200, H141N).
T3 sequence: T1 sequence with H28N, I54L

Assay [4] deals with T4, SIX6 (Homo sapiens, UniProt O95475 114-200, T165P).
T4 sequence: T1 sequence with T52P, I54L

Assay [5] addresses T5, SIX6 (Homo sapiens, UniProt O95475 114-200, L167M).
T5 sequence: T1 sequence with I54M

Assay [6] concerns the target T6, SIX6 (Homo sapiens, UniProt O95475 114-200, L143M).
T6 sequence: T1 sequence with L30M, I54L

Assay [7] addresses T7, SIX6 (Homo sapiens, UniProt O95475 114-200, L143I).
T7 sequence: T1 sequence with L30I, I54L

Assay [8] concerns the target T8, SIX6 (Homo sapiens, UniProt O95475 114-200, T165G).
T8 sequence: T1 sequence with T52G, I54L

Assay [9] concerns the target T9, SIX6 (Homo sapiens, UniProt O95475 114-200, T139Q).
T9 sequence: T1 sequence with T26Q, I54L

Assay [10] concerns the target T10, SIX6 (Homo sapiens, UniProt O95475 114-200, T165A).
T10 sequence: T1 sequence with T52A, I54L

In assay [11] the target is T11, SIX6 (Homo sapiens, UniProt O95475 114-200, L167V).
T11 sequence: T1 sequence with I54V

For assay [12], the target named is T12, SIX6 (Homo sapiens, UniProt O95475 114-200).
T12 sequence: T1 sequence with I54L

Assay [13] deals with T13, SIX6 (Homo sapiens, UniProt O95475 114-200, T165I).
T13 sequence: T1 sequence with T52I, I54L

As to GATGATAC, the binding signal with SIX6 [1] is 11.4 upbm affinity estimate (log intensity, higher = more binding, comparable within an allelic series); with SIX6 [2] it was 10.4 upbm affinity estimate (log intensity, higher = more binding, comparable within an allelic series); in the assay with SIX6 [3] it was 11.3 upbm affinity estimate (log intensity, higher = more binding, comparable within an allelic series); with SIX6 [4] it was 9.55 upbm affinity estimate (log intensity, higher = more binding, comparable within an allelic series); in the assay with SIX6 [5] it was 10.7 upbm affinity estimate (log intensity, higher = more binding, comparable within an allelic series); in the assay with SIX6 [6], 11.1 upbm affinity estimate (log intensity, higher = more binding, comparable within an allelic series). Moreover, the binding signal with SIX6 [7] is 10.5 upbm affinity estimate (log intensity, higher = more binding, comparable within an allelic series); in the assay with SIX6 [8], 11.4 upbm affinity estimate (log intensity, higher = more binding, comparable within an allelic series); in the assay with SIX6 [9], 11.3 upbm affinity estimate (log intensity, higher = more binding, comparable within an allelic series); in the assay with SIX6 [10] it was 11.2 upbm affinity estimate (log intensity, higher = more binding, comparable within an allelic series); with SIX6 [11], 11.2 upbm affinity estimate (log intensity, higher = more binding, comparable within an allelic series); with SIX6 [12] it was 11.1 upbm affinity estimate (log intensity, higher = more binding, comparable within an allelic series). Further, in the assay with SIX6 [13], the binding signal is 11.1 upbm affinity estimate (log intensity, higher = more binding, comparable within an allelic series).

In the case of CGCGCTCC, the binding signal in the assay with SIX6 [1] was 8.99 upbm affinity estimate (log intensity, higher = more binding, comparable within an allelic series); with SIX6 [2], 8.9 upbm affinity estimate (log intensity, higher = more binding, comparable within an allelic series); with SIX6 [3] it was 8.83 upbm affinity estimate (log intensity, higher = more binding, comparable within an allelic series); with SIX6 [4], 9.01 upbm affinity estimate (log intensity, higher = more binding, comparable within an allelic series); in the assay with SIX6 [5], 8.97 upbm affinity estimate (log intensity, higher = more binding, comparable within an allelic series); with SIX6 [6], 9.06 upbm affinity estimate (log intensity, higher = more binding, comparable within an allelic series). For the same sequence, the binding signal with SIX6 [7] is 8.97 upbm affinity estimate (log intensity, higher = more binding, comparable within an allelic series); in the assay with SIX6 [8] it was 8.86 upbm affinity estimate (log intensity, higher = more binding, comparable within an allelic series); with SIX6 [9], 9.04 upbm affinity estimate (log intensity, higher = more binding, comparable within an allelic series); with SIX6 [10], 8.97 upbm affinity estimate (log intensity, higher = more binding, comparable within an allelic series); with SIX6 [11], 8.93 upbm affinity estimate (log intensity, higher = more binding, comparable within an allelic series); with SIX6 [12], 8.91 upbm affinity estimate (log intensity, higher = more binding, comparable within an allelic series). Also, in the assay with SIX6 [13], the binding signal is 8.89 upbm affinity estimate (log intensity, higher = more binding, comparable within an allelic series).

Consider CGCCCACC, for which the binding signal with SIX6 [1] was 9.03 upbm affinity estimate (log intensity, higher = more binding, comparable within an allelic series); with SIX6 [2], 9.02 upbm affinity estimate (log intensity, higher = more binding, comparable within an allelic series); with SIX6 [3], 9.04 upbm affinity estimate (log intensity, higher = more binding, comparable within an allelic series); in the assay with SIX6 [4], 9.15 upbm affinity estimate (log intensity, higher = more binding, comparable within an allelic series); with SIX6 [5], 9.04 upbm affinity estimate (log intensity, higher = more binding, comparable within an allelic series); with SIX6 [6] it was 9.02 upbm affinity estimate (log intensity, higher = more binding, comparable within an allelic series). Further, the binding signal with SIX6 [7] is 9.17 upbm affinity estimate (log intensity, higher = more binding, comparable within an allelic series); with SIX6 [8], 9.11 upbm affinity estimate (log intensity, higher = more binding, comparable within an allelic series); with SIX6 [9] it was 9.21 upbm affinity estimate (log intensity, higher = more binding, comparable within an allelic series); in the assay with SIX6 [10], 9.07 upbm affinity estimate (log intensity, higher = more binding, comparable within an allelic series); in the assay with SIX6 [11], 9.06 upbm affinity estimate (log intensity, higher = more binding, comparable within an allelic series); with SIX6 [12], 9.1 upbm affinity estimate (log intensity, higher = more binding, comparable within an allelic series). The binding signal with SIX6 [13] was 9.03 upbm affinity estimate (log intensity, higher = more binding, comparable within an allelic series).

In the case of GTATCAAC, the binding signal is 11.2 upbm affinity estimate (log intensity, higher = more binding, comparable within an allelic series) with SIX6 [1]; 10.3 upbm affinity estimate (log intensity, higher = more binding, comparable within an allelic series) in the assay with SIX6 [2]; 11.3 upbm affinity estimate (log intensity, higher = more binding, comparable within an allelic series) in the assay with SIX6 [3]; 9.76 upbm affinity estimate (log intensity, higher = more binding, comparable within an allelic series) with SIX6 [4]; 10.6 upbm affinity estimate (log intensity, higher = more binding, comparable within an allelic series) with SIX6 [5]; 11 upbm affinity estimate (log intensity, higher = more binding, comparable within an allelic series) with SIX6 [6]. The binding signal was 10.4 upbm affinity estimate (log intensity, higher = more binding, comparable within an allelic series) in the assay with SIX6 [7]; 11.4 upbm affinity estimate (log intensity, higher = more binding, comparable within an allelic series) with SIX6 [8]; 11.3 upbm affinity estimate (log intensity, higher = more binding, comparable within an allelic series) in the assay with SIX6 [9]; 11.3 upbm affinity estimate (log intensity, higher = more binding, comparable within an allelic series) with SIX6 [10]; 11 upbm affinity estimate (log intensity, higher = more binding, comparable within an allelic series) with SIX6 [11]; 11.1 upbm affinity estimate (log intensity, higher = more binding, comparable within an allelic series) with SIX6 [12]. In addition, the binding signal with SIX6 [13] is 11.1 upbm affinity estimate (log intensity, higher = more binding, comparable within an allelic series).

In the case of AGCGGTGG, the binding signal with SIX6 [1] was 8.97 upbm affinity estimate (log intensity, higher = more binding, comparable within an allelic series); in the assay with SIX6 [2] it was 8.89 upbm affinity estimate (log intensity, higher = more binding, comparable within an allelic series); with SIX6 [3] it was 8.96 upbm affinity estimate (log intensity, higher = more binding, comparable within an allelic series); with SIX6 [4], 8.97 upbm affinity estimate (log intensity, higher = more binding, comparable within an allelic series); with SIX6 [5] it was 8.93 upbm affinity estimate (log intensity, higher = more binding, comparable within an allelic series); with SIX6 [6], 9.05 upbm affinity estimate (log intensity, higher = more binding, comparable within an allelic series). The binding signal is 9 upbm affinity estimate (log intensity, higher = more binding, comparable within an allelic series) with SIX6 [7]; 8.94 upbm affinity estimate (log intensity, higher = more binding, comparable within an allelic series) in the assay with SIX6 [8]; 9.04 upbm affinity estimate (log intensity, higher = more binding, comparable within an allelic series) in the assay with SIX6 [9]; 8.98 upbm affinity estimate (log intensity, higher = more binding, comparable within an allelic series) with SIX6 [10]; 8.84 upbm affinity estimate (log intensity, higher = more binding, comparable within an allelic series) with SIX6 [11]; 9.06 upbm affinity estimate (log intensity, higher = more binding, comparable within an allelic series) in the assay with SIX6 [12]. Further, in the assay with SIX6 [13], the binding signal is 8.95 upbm affinity estimate (log intensity, higher = more binding, comparable within an allelic series).

For CAGTGGCC, the binding signal with SIX6 [1] was 8.99 upbm affinity estimate (log intensity, higher = more binding, comparable within an allelic series); in the assay with SIX6 [2], 8.9 upbm affinity estimate (log intensity, higher = more binding, comparable within an allelic series); with SIX6 [3], 8.99 upbm affinity estimate (log intensity, higher = more binding, comparable within an allelic series); in the assay with SIX6 [4] it was 9.04 upbm affinity estimate (log intensity, higher = more binding, comparable within an allelic series); with SIX6 [5], 8.93 upbm affinity estimate (log intensity, higher = more binding, comparable within an allelic series); in the assay with SIX6 [6] it was 8.95 upbm affinity estimate (log intensity, higher = more binding, comparable within an allelic series). In addition, the binding signal with SIX6 [7] was 8.95 upbm affinity estimate (log intensity, higher = more binding, comparable within an allelic series); with SIX6 [8], 9.02 upbm affinity estimate (log intensity, higher = more binding, comparable within an allelic series); with SIX6 [9], 8.99 upbm affinity estimate (log intensity, higher = more binding, comparable within an allelic series); in the assay with SIX6 [10] it was 8.94 upbm affinity estimate (log intensity, higher = more binding, comparable within an allelic series); with SIX6 [11], 9.05 upbm affinity estimate (log intensity, higher = more binding, comparable within an allelic series); with SIX6 [12], 8.95 upbm affinity estimate (log intensity, higher = more binding, comparable within an allelic series). The binding signal with SIX6 [13] is 8.94 upbm affinity estimate (log intensity, higher = more binding, comparable within an allelic series).
